Laboratory results from PubChem BioAssay AID1159580 (chemical genetic matrix, 2015).
Values joined by “and” are separate entries in the source; they are usually repeats but may differ in a detail not shown here. Identical values can stand only once. The campaign covered roughly 5,500 compounds. About 2,000 (36%) were called active. Inconclusive results (about 18%) are left out. Cut-off read from the data, not from the text of the source: active = normalized growth mostly below about 0.91 (no sharp cut-off); inconclusive = no clear call, values can overlap the other calls; inactive = mostly above about 0.92. Some of the results follow. Where a structure was tested more than once in an assay, its records may differ in their call.

Assay: chemical genetic growth profiling, strain panel (AID 1159580);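 note: tested at 20 µM; growth read once vehicle control cultures reached saturation at 30 °C; 1 = growth at the plate median or of vehicle wells; lower values mean less growth of the strain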
Conditions: S. cerevisiae deletion strains, growth OD

## O=C1CCc2cc(OCCCCc3nnnn3C3CCCCC3)ccc2N1
Locus YAL013W, strain DEP1, stronger effect = lower value
  normalized growth: 1 (inactive)
Locus YAL021C, strain ccr4, stronger effect = lower value
  normalized growth: 0.996 (inactive)
Locus YAL026C, strain drs2, stronger effect = lower value
  normalized growth: 1.01 (inactive)
Locus YAL030W, strain snc1, stronger effect = lower value
  normalized growth: 0.985 (inactive)
Locus YAL040C, strain CLN3, stronger effect = lower value
  normalized growth: 1.01 (inactive)
Locus YBL061C, strain skt5, stronger effect = lower value
  normalized growth: 0.991 (inactive)
Locus YBR009C, strain hhf1, stronger effect = lower value
  normalized growth: 0.989 (inactive)
Locus YBR021W, strain FUR4, stronger effect = lower value
  normalized growth: 1.03 (inactive)
Locus YBR023C, strain chs3, stronger effect = lower value
  normalized growth: 1 (inactive)
Locus YBR171W, strain sec66, stronger effect = lower value
  normalized growth: 0.981 (inactive)
Locus YBR229C, strain ROT2, stronger effect = lower value
  normalized growth: 1 (inactive)
Locus YBR231C, strain swc5, stronger effect = lower value
  normalized growth: 0.99 (inactive)
Locus YBR279W, strain paf1, stronger effect = lower value
  normalized growth: 0.989 (inactive)
Locus YCL011C, strain gbp2, stronger effect = lower value
  normalized growth: 0.995 (inactive)
Locus YCL016C, strain dcc1, stronger effect = lower value
  normalized growth: 1 (inactive)
Locus YCL029C, strain bik1, stronger effect = lower value
  normalized growth: 0.988 (inactive)
Locus YCL061C, strain MRC1 (second series), stronger effect = lower value
  normalized growth: 0.0772 (active)
Locus YCL061C, strain MRC1, stronger effect = lower value
  normalized growth: 0.988 (inactive)
Locus YCL069W, strain vba3, stronger effect = lower value
  normalized growth: 0.982 (inactive)
Locus YCR088W, strain abp1, stronger effect = lower value
  normalized growth: 0.992 (inactive)
Locus YDL005C, strain med2, stronger effect = lower value
  normalized growth: 0.983 (inactive)
Locus YDL035C, strain GPR1, stronger effect = lower value
  normalized growth: 1.01 (inactive)
Locus YDL040C, strain nat1, stronger effect = lower value
  normalized growth: 0.988 (inactive)
Locus YDL074C, strain BRE1, stronger effect = lower value
  normalized growth: 1.03 (inactive)
Locus YDL101C, strain DUN1, stronger effect = lower value
  normalized growth: 1 (inactive)
Locus YDL134C, strain PPH21, stronger effect = lower value
  normalized growth: 1.01 (inactive)
Locus YDL185W, strain tfp1, stronger effect = lower value
  normalized growth: 0.993 (inactive)
Locus YDL192W, strain arf1, stronger effect = lower value
  normalized growth: 0.971 (inactive)
Locus YDR001C, strain nth1, stronger effect = lower value
  normalized growth: 0.998 (inactive)
Locus YDR069C, strain doa4, stronger effect = lower value
  normalized growth: 0.987 (inactive)
Locus YDR101C, strain arx1, stronger effect = lower value
  normalized growth: 0.977 (inactive)
Locus YDR137W, strain rgp1, stronger effect = lower value
  normalized growth: 0.894 (inactive)
Locus YDR150W, strain NUM1, stronger effect = lower value
  normalized growth: 1.01 (inactive)
Locus YDR159W, strain sac3, stronger effect = lower value
  normalized growth: 0.978 (inactive)
Locus YDR162C, strain NBP2, stronger effect = lower value
  normalized growth: 1.02 (inactive)
Locus YDR195W, strain ref2
  normalized growth: 0.958 (inactive)
Locus YDR297W, strain sur2, stronger effect = lower value
  normalized growth: 0.995 (inactive)
Locus YDR318W, strain mcm21, stronger effect = lower value
  normalized growth: 1 (inactive)
Locus YDR334W, strain swr1, stronger effect = lower value
  normalized growth: 0.999 (inactive)
Locus YDR335W, strain msn5, stronger effect = lower value
  normalized growth: 0.981 (inactive)
Locus YDR388W, stronger effect = lower value
  normalized growth: 0.99 (inactive)
Locus YDR392W, strain spt3, stronger effect = lower value
  normalized growth: 0.984 (inactive)
Locus YDR502C, strain sam2, stronger effect = lower value
  normalized growth: 1.02 (inactive)
Locus YEL003W, strain gim4, stronger effect = lower value
  normalized growth: 1 (inactive)
Locus YEL037C, strain rad23, stronger effect = lower value
  normalized growth: 0.999 (inactive)
Locus YEL061C, strain CIN8 (second series), stronger effect = lower value
  normalized growth: 0.998 (inactive)
Locus YEL061C, strain CIN8, stronger effect = lower value
  normalized growth: 1 (inactive)
Locus YER002W, strain NOP16, stronger effect = lower value
  normalized growth: 1.01 (inactive)
Locus YER015W, strain faa2, stronger effect = lower value
  normalized growth: 0.997 (inactive)
Locus YER016W, strain bim1, stronger effect = lower value
  normalized growth: 0.993 (inactive)
Locus YER110C, stronger effect = lower value
  normalized growth: 0.993 (inactive)
Locus YER111C, strain swi4, stronger effect = lower value
  normalized growth: 0.979 (inactive)
Locus YER155C, strain BEM2 (second series), stronger effect = lower value
  normalized growth: 0.965 (inactive)
Locus YER155C, strain BEM2, stronger effect = lower value
  normalized growth: 1.02 (inactive)
Locus YER167W, strain BCK2, stronger effect = lower value
  normalized growth: 1 (inactive)
Locus YFR010W, strain ubp6, stronger effect = lower value
  normalized growth: 0.991 (inactive)
Locus YGL078C, strain dbp3, stronger effect = lower value
  normalized growth: 1 (inactive)
Locus YGL086W, strain mad1, stronger effect = lower value
  normalized growth: 1 (inactive)
Locus YGL167C, strain pmr1, stronger effect = lower value
  normalized growth: 0.986 (inactive)
Locus YGL173C, strain kem1, stronger effect = lower value
  normalized growth: 0.986 (inactive)
Locus YGL227W, strain vid30, stronger effect = lower value
  normalized growth: 0.985 (inactive)
Locus YGL240W, strain doc1, stronger effect = lower value
  normalized growth: 0.959 (inactive)
Locus YGL248W, strain PDE1, stronger effect = lower value
  normalized growth: 1 (inactive)
Locus YGL253W, strain hxk2, stronger effect = lower value
  normalized growth: 1 (inactive)
Locus YGR078C, strain PAC10, stronger effect = lower value
  normalized growth: 1.02 (inactive)
Locus YGR135W, strain pre9, stronger effect = lower value
  normalized growth: 0.997 (inactive)
Locus YGR229C, strain SMI1, stronger effect = lower value
  normalized growth: 1.01 (inactive)
Locus YGR252W, strain gcn5, stronger effect = lower value
  normalized growth: 0.956 (inactive)
Locus YHR013C, strain ard1, stronger effect = lower value
  normalized growth: 0.99 (inactive)
Locus YHR027C, strain rpn1, stronger effect = lower value
  normalized growth: 0.998 (inactive)
Locus YHR030C, strain SLT2, stronger effect = lower value
  normalized growth: 1 (inactive) and 0.979 (inactive)
Locus YHR079C, strain IRE1 (second series), stronger effect = lower value
  normalized growth: 0.995 (inactive)
Locus YHR079C, strain IRE1, stronger effect = lower value
  normalized growth: 0.986 (inactive)
Locus YHR094C, strain hxt1, stronger effect = lower value
  normalized growth: 0.993 (inactive)
Locus YHR129C, strain ARP1, stronger effect = lower value
  normalized growth: 1 (inactive)
Locus YHR142W, strain chs7, stronger effect = lower value
  normalized growth: 1 (inactive)
Locus YHR200W, strain rpn10, stronger effect = lower value
  normalized growth: 0.995 (inactive)
Locus YIL066C, strain RNR3, stronger effect = lower value
  normalized growth: 1.01 (inactive)
Locus YIL073C, strain SPO22, stronger effect = lower value
  normalized growth: 0.989 (inactive)
Locus YIL125W, strain kgd1, stronger effect = lower value
  normalized growth: 1.01 (inactive)
Locus YIR030C, strain dcg1, stronger effect = lower value
  normalized growth: 0.998 (inactive)
Locus YJL092W, strain hpr5, stronger effect = lower value
  normalized growth: 0.996 (inactive)
Locus YJL095W, strain BCK1 (second series), stronger effect = lower value
  normalized growth: 0.984 (inactive)
Locus YJL095W, strain BCK1, stronger effect = lower value
  normalized growth: 1.01 (inactive) and 0.989 (inactive)
Locus YJL115W, strain asf1, stronger effect = lower value
  normalized growth: 0.999 (inactive)
Locus YJL129C, strain trk1, stronger effect = lower value
  normalized growth: 0.973 (inactive)
Locus YJL134W, strain LCB3, stronger effect = lower value
  normalized growth: 1 (inactive)
Locus YJL154C, strain vps35, stronger effect = lower value
  normalized growth: 0.993 (inactive)
Locus YJL164C, strain tpk1, stronger effect = lower value
  normalized growth: 1 (inactive)
Locus YJL166W, strain qcr8, stronger effect = lower value
  normalized growth: 0.979 (inactive)
Locus YJL168C, strain set2, stronger effect = lower value
  normalized growth: 0.992 (inactive)
Locus YJL187C, strain SWE1 (second series), stronger effect = lower value
  normalized growth: 1.01 (inactive)
Locus YJR043C, strain POL32, stronger effect = lower value
  normalized growth: 1.01 (inactive)
Locus YJR066W, strain TOR1, stronger effect = lower value
  normalized growth: 0.942 (inactive)
Locus YJR075W, strain HOC1, stronger effect = lower value
  normalized growth: 0.998 (inactive) and 0.252 (active)
